# Screening data: PubChem, National Center for Advancing Translational Sciences (NCATS)
# Compounds with a hit are over-represented: about 3.9% of the library has one in this group of screens.
# HT1080 IDH1KD tx: kills HT-1080 cells with IDH1 knockdown. AID 686971. HT-1080 IDH1 knockdown viability, ATP luminescence, 48 h. Potency, µM (titrated, usually from 46.1 µM), for inactives: at the highest dose activity, negative = toxicity, actives largely listed as cytotoxic. 2% of 360,000 active;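 further: 0% = DMSO wells and -100% = cell-free medium wells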
#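 Viability of IDH1-knockdown HT-1080 fibrosarcoma cells was assessed by CellTiter-Glo after 48 h at 37 °C with titrated compound; concentration-effect curves were classified by fit quality and response size.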
# S2 tox: cell viability loss in ATXN counter-screen; AID 651635; 0.49% of 400,000 active; Potency, µM (doses to about 56.7 µM), actives largely listed as cytotoxic; S2 cells (HEK-293 line with an ATXN2-luciferase reporter) viability, CellTiter-Fluor protease fluorescence, 24 h; further: nearly all actives have a fitted effect of over 40% in size
# HT1080-NT tox: kills 2HG-producing HT-1080-NT fibrosarcoma cells. HT-1080-NT fibrosarcoma viability, CellTiter-Glo ATP luminescence, 48 h. Potency, µM (highest dose often 46.1 µM), for the others: top-dose activity, negative = less viability, hits mostly cytotoxic. 1.6% of 360,000 active. AID 686970;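 further: NT is the 2HG producing partner of a matched IDH1 knockdown line; 0% = DMSO-treated cells and -100% = media-only wells without cells; nearly all actives have a fitted effect of over 55% in size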
#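 Compounds were tested in concentration-response format on HT-1080-NT cells for 48 hours at 37 degrees C. Cell viability came from CellTiter-Glo luminescence; curves were classified by r2, response magnitude and activity.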
# HepG2 tox: HepG2 cytotoxicity, counter-screen for TGF-b inhibitors; HepG2 CAGA-GFP viability, ATP luminescence, 18 h; Potency, µM (doses to about 46.1 µM), without a hit: at the highest dose activity change, negative = cytotoxicity, hits mostly cytotoxic; 0.76% of 410,000 active
#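 HepG2 CAGA-GFP cells (1000/well, DMEM with 1% FBS) received compound, then TGF-beta at 500 pg/mL final, and were incubated 18 hours at 37 degrees C. Viability was read by CellTiter-Glo luminescence. Media-only wells were set as complete cell-killing and DMSO as no toxicity.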
# TGFb SMAD3 inh: inhibitors of TGF-b signaling | HepG2 CAGA-GFP TGF-b/SMAD3 reporter, GFP fluorescence, 18 h; TGF-beta stimulated, 500 pg/mL final | 1.2% of 410,000 active | Potency, µM (doses to about 46.1 µM), for inactives: at the top dose activity, negative = inhibition, usual class: inhibitors | AID 588855; further: on the % scale 0 is the no-effect control and ±100 the full control effect; nearly all actives have a fitted effect of over 65% in size
#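 Per well, imaged GFP fluorescence of HEPG2 CAGA-GFP cells gives the signal; cells get compound, then TGF-beta (500 pg/mL final), 18 h at 37 degrees C; %Activity versus -TGF-beta and +DMSO controls.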
# ATXN2 expr inh: inhibitors of ATXN2 expression; Potency, µM (doses to about 57 µM), for the others: top-dose activity change, negative = inhibition, usual class: inhibitors; AID 1745845; HEK-293 ATXN2-luciferase reporter, luminescence, 24 h; 0.72% of 360,000 active; further: on the % scale 0 is the no-effect control and ±100 the full control effect; nearly all actives have a fitted effect of over 55% in size
#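 ATXN2-luciferase reporter cells (luciferase flanked by upstream and downstream ATXN2 gene portions) were treated 24 h at 37 °C with compounds at up to 57 uM. SteadyGlo luminescence gave expression; GF-AFC fluorescence gave viability.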
# * = called active by the depositor; i = inactive; ? = inconclusive; · = no result shown; ! = a repeat was not active; [ ] = remark or other dose. The call rests on the fitted dose curve; in most records, active means well fitted curve in the direction sought with a large enough effect; inconclusive means small, poorly fitted or top-dose-only effect, or another doubt; inactive means no such curve, though single readings can be large; an effect the other way counts as inactive or inconclusive. Potency means the concentration at half of the fitted maximal effect.
SMILES,HT1080 IDH1KD tx,S2 tox,HT1080-NT tox,HepG2 tox,TGFb SMAD3 inh,ATXN2 expr inh
COCC1CCCN(Cc2ccc3c(c2)CN(C(=O)c2cn4ccc(C)cc4n2)CCO3)C1 (configuration not stated),·,i,·,·,·,·
COc1ccc(-c2cnc(N)nc2-c2ccc(OC)cc2)cc1,-16%,i,-9%,-25%,3%,-2%
COc1ccc(C(=O)NCCCNC(=O)c2cccnc2)cc1Br,10µM*,i,?,14%,8%,0%
Nc1nc(=S)c2ncn([C@@H]3O[C@H](CO)[C@@H](O)[C@H]3O)c2[nH]1,0.92µM*,i,1.5µM*,-1%,0%,?
O=C(Nc1ccc(F)cc1)Nc1nnc(COc2ccccc2F)s1,15µM*,i,?,-31%,?,·
CCCCNc1c(-c2ccc(OC)c(Sc3ccc(OC)cc3)c2)nc2ccccn12,?,?,?,-64%,?,?
Cn1cc(C(=O)NCc2ccccc2Cl)c(=O)c2cc(S(=O)(=O)N3CCCCCC3)ccc21,·,i,·,17%,-22%,3%
CC(C)(C)n1ncc2c(=O)n(Cc3ccccc3SC(F)(F)F)cnc21,·,·,·,-21%,?,·
NC1(Cc2ccc(Cl)cc2)CCN(c2ncnc3[nH]ccc23)CC1,·,·,·,·,·,27µM*
O=C(c1ccc(-c2nc3ccccc3s2)s1)N1CCOCC1,?,i,8.2µM*,-51%,4%,?
COc1ccc(F)cc1S(=O)(=O)NCCc1csc(-c2ccc(Cl)cc2)n1,·,?,·,-24%,13µM*,?
Nc1c(N=Nc2ccccc2F)c(=O)[nH]n1-c1ccccc1,-4%,i,-14%,-19%,?,2%
COCCn1ccc2c(OCC(=O)Nc3cccc(OC)c3)cccc2c1=O,·,i,·,-5%,-6%,-16%
CCc1ccc(CNC(=O)C2CCCN(c3nnc(C)c4c(C)n(-c5ccc(OC)cc5)nc34)C2)cc1 (configuration not stated),·,?,·,10µM*,11µM*,-20%
Cc1cnn(CCC(=O)NNC(=S)Nc2ccccc2)c1,8.9µM*,i,7.1µM*,12%,?,9%
O=C(NCCN1CCC(n2c(=O)[nH]c3ccccc32)CC1)c1ccc(Cl)c(Cl)c1,?,?,21µM*,·,·,18µM*
COc1c(Cl)cc(C(=O)O)cc1Cl,-5%,i,0%,-2%,1%,9%
CCC(C)C(NC(=O)OC(C)(C)C)C(=O)NC1COC2CC(n3ccc(NC(C)=O)nc3=O)OC12 (configuration not stated),·,·,·,5%,-6%,·
Cc1ccc(Sc2cc(C(=O)NCCCN(C)C)c3ccccc3n2)cc1,18µM*,?,?,-14%,10%,-20%
O=C(NCc1ccco1)c1ccccc1-c1nc(-c2ccccc2)no1,-10%,i,-15%,2µM*,-19%,3%
COc1ccccc1N(C)S(=O)(=O)c1ccc(Cl)c(C(=O)NC2=NCCS2)c1,2%,i,2%,-3%,76%,-8%
Cc1cc(Br)cn2c(Cc3cccc(Cl)c3)c(-c3ccco3)nc12,?,?,?,·,·,-3%
COc1cc2nc(-c3cc(F)ccc3O)nc(N[C@@H]3CNC[C@@H]3C(C)(C)O)c2cc1OC,·,·,·,·,·,22µM*
CCOC(=O)c1ccccc1NC(=O)Cn1c(-c2nonc2N)nc2ccccc21,0.92µM*,?,?,-14%,?,-19%
CC1=C(c2ccc(C)cc2)S(=O)(=O)NC1=NCc1cccc(F)c1,·,·,·,-19%,-19%,·
SMILES,HT1080 IDH1KD tx,S2 tox,HT1080-NT tox,HepG2 tox,TGFb SMAD3 inh,ATXN2 expr inh
COCCN1CCN(C(=O)c2cnn(-c3nccc(-c4ccccc4F)n3)c2-c2ccco2)CC1,·,i,·,·,·,·
CCCCCC(=O)N/N=C/c1ccc([N+](=O)[O-])o1,?,i,?,10µM*,?,-26%
CCOc1ccc(CCNc2ncnc3onc(-c4ccc(Cl)cc4)c23)cc1,·,·,·,-17%,-5%,·
Cc1cc(S(=O)(=O)Nc2ccc(-c3ccc(N4CCCCC4)nn3)cc2)c(C)cc1Cl,·,?,·,-4%,-29%,3%
COCCCNC(=O)CSc1c2c(nc3ccc(Cl)cc13)CCCC2,?,i,?,-14%,13µM*!,·
O=C(Nc1ccc2c(c1)OCO2)C1Cc2c(-c3ccncc3)ccnc2O1 (configuration not stated),9%,i,22%,-10%,20%,12%
CC(/C=N/NC(=O)c1cc(-c2ccc(Cl)cc2)nc2ccccc12)=C\c1ccco1,0.82µM*,?,?,8%,?,1%
COc1ccc2cc1Oc1cc3c(cc1OC)CC[N+](C)(C)[C@H]3Cc1ccc(cc1)Oc1c(OC)c(OC)cc3c1[C@@H](C2)[N+](C)(C)CC3,·,i,·,·,·,6%
O=C(NCc1ccc2c(c1)OCO2)c1ccc2c(c1)N(Cc1ccccc1F)C(=O)c1ccccc1S2=O (configuration not stated),·,i,·,-1%,6%,10%
CCc1ccccc1N1CC(c2nc3ccccc3n2Cc2cccc(C)c2)CC1=O (configuration not stated),·,?,·,-33%,6.3µM*,?
COc1cccc2c1C(=O)/C(=C/c1ccc(N(C)C)cc1)C2,·,·,·,-35%,-3%,·
